# Results published in PubChem BioAssay (NCI).
# Compounds without any hit were thinned out: in the full panel of roughly 83,000, 20% have a hit.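 Interpretation: 100, growth as untreated; towards 0, rising growth inhibition; 0, no net growth; 0 to -100, cell death. Compounds scoring below 10 were considered active.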 Values without a mark were called inactive. Calls of active or inactive are those of the source.
# How the values were obtained:
# Assay in all cases: NCI-60 one-dose screen, 48 h (100 = growth as untreated, 0 = no growth, -100 = all killed)
# Conditions in all cases: 10 µM unless noted
# [1] = test system: T-47D breast
# [2] = test system: BT-549 breast
# [3] = test system: MDA-MB-435 melanoma
# [4] = test system: SW-620 colon
# [5] = test system: MCF7 breast
# [6] = test system: HCT-116 colon
# [7] = test system: HCC-2998 colon
# [8] = test system: KM12 colon
SMILES,growth [1],growth [2],growth [3],growth [4],growth [5],growth [6],growth [7],growth [8]
CCCCCCCCCCCCCCCCNCCC[C@@H](C)[C@H]1CC[C@H]2[C@@H]3[C@H](OCCCN)C[C@@H]4C[C@H](OCCCN)CC[C@]4(C)[C@H]3C[C@H](OCCCN)[C@]12C,-20.9% (active),-26% (active),-28.3% (active),-25.3% (active),-44.3% (active),-16.6% (active),-32.4% (active),-24.3% (active)
COc1cc(C2CC(=O)c3c(C)nn(-c4nc5ccccc5[nH]4)c3C2)cc(OC)c1OC (configuration not stated),60%,77.7%,99.8%,99.6%,76.4%,68.7%,82.4%,102%
C=C1CCC2C3(C)COC(c4ccc(OC)cc4Br)OC3CCC2(C)C1/C=C/C1=CCOC1=O (configuration not stated),41.3%,73.8%,93.7%,84%,60.7%,53.9%,57.9%,83.4%
CN1CCN(Cc2ccc(NC(=O)c3cncc(C#Cc4c(N)ncc5ccc(C#N)cc45)c3)cc2C(F)(F)F)CC1,65%,92.3%,-93.8% (active),-69.2% (active),-69.7% (active),-22% (active),78.5%,-41.8% (active)
CCCCCCCCCCCCS(=O)CC(C)O (configuration not stated),98.2%,109%,96.3%,106%,93.2%,109%,111%,116%
O=C1C=CC(=O)N1c1ccc(Cc2ccc(N3C(=O)C=CC3=O)cc2)cc1,89.8%,95.8%,104%,110%,89.5%,89%,102%,100%
CCCCCN(CCCCC)CCC[C@@H](C)[C@H]1CC[C@H]2[C@@H]3[C@H](OCCCN)C[C@@H]4C[C@H](OCCCN)CC[C@]4(C)[C@H]3C[C@H](OCCCN)[C@]12C,68.1%,55%,-13.6% (active),45.9%,74.8%,22.7%,59.6%,22.5%
CCCCCCCCCCCCCC1=NCCN1CCO,65.7%,123%,85.3%,-38.6% (active),54.8%,-36.2% (active),71.2%,56.7%
C=C1CC2(OC1=O)C(=O)N(CCCCCCCN1C(=O)C3(CC(=C)C(=O)O3)c3ccccc31)c1ccccc12 (configuration not stated),22.5%,35.2%,6.35% (active),-49.8% (active),-4.01% (active),-21.8% (active),82.5%,73.6%
Cc1noc(C)c1-c1cc(O)cc(C(O)c2ccccc2)c1 (configuration not stated),47.1%,64.7%,43.9%,72.1%,20.9%,58.1%,62.2%,53.1%
Cc1cccc(NC(=O)c2sc3nc4c(cc3c2N)C(=O)CCC4)c1,44%,41.6%,-52.8% (active),26.6%,22.6%,29.3%,33.7%,21.4%
O=C(CCCCN1CCOCC1)Nc1ccc(Cn2nnc3c2C(=O)c2nnn(Cc4ccc(NC(=O)CCCCN5CCOCC5)cc4)c2C3=O)cc1,-50.5% (active),-94.7% (active),-77% (active),-50.1% (active),-51.7% (active),-91% (active),-62.3% (active),-36.2% (active)
O=C1C(Cl)=C(Cl)C(=O)c2c1nc1n2CCCC1,48.3%,95.5%,115%,81.6%,70%,84.1%,52.5%,80.5%
O=[N+]([O-])c1cccc(C2CC(c3ccccc3)=Nc3ccccc3S2)c1 (configuration not stated),84.9%,78.5%,112%,25.6%,16.2%,47.9%,108%,35.7%
Cl/C(=N\Nc1ccccc1)c1ccccc1,89.9%,98.8%,80.6%,105%,87.4%,102%,102%,
CCN(CC)CCCC(C)Nc1ccnc2c(OC)cccc12 (configuration not stated),119%,118%,118%,115%,101%,112%,115%,113%
CC1(C)CC(=O)C(c2c(-c3ccccc3)[nH]c3[nH]c(=S)[nH]c(=O)c23)=C(O)C1,98.1%,106%,90.8%,104%,99.6%,102%,108%,118%

SMILES,growth [1],growth [2],growth [3],growth [4],growth [5],growth [6],growth [7],growth [8]
Cc1ccc(C2CC3c4ccccc4C2C2CCCCN32)cc1 (configuration not stated),83.6%,57.4%,97.8%,106%,95.7%,95.1%,93.1%,
Cc1nn(-c2nc3ccccc3[nH]2)c2c1C(c1ccc3c(c1)OCO3)CC(=O)N2 (configuration not stated),45.6%,49.4%,5.5% (active),10.8%,17.4%,6.24% (active),63.6%,1.53% (active)
COC1=CC(=O)C(OC)=C(OC)C1=O,97%,101%,97.5%,101%,90.6%,92.3%,117%,110%
N=c1c2ccccc2nc2n1CCCCC2,111%,117%,103%,110%,99.4%,109%,106%,112%
C/C(=C(/c1ccc(O)cc1)c1ccc(OCCN2CCCC2)cc1)c1ccccc1,28.5%,64%,39.9%,67.8%,22.2%,41.2%,66.3%,51.6%
O=C(Nc1ccc(CN2CCOCC2)cc1)c1[nH]ncc1Nc1ncnc2sccc12,17.5%,-8.71% (active),18.1%,5.35% (active),8.76% (active),6.07% (active),-9.48% (active),0.0776% (active)
C=C1CCC2C3(C)COC(C)(C)OC3CCC2(C)C1C/C=C1/C(=O)OCC1OC(C)=O (configuration not stated),27.7%,52.9%,27.1%,-38.8% (active),16.5%,-21.1% (active),100%,10.1%
Cn1cc(-c2nc(-c3c[nH]c4ccccc34)cs2)c2cccnc21,0.223% (active),7.05% (active),1.86% (active),32%,14.7%,26.3%,54.7%,27.4%
COc1ccc(-c2nn(-c3ccccc3)cc2/C=C/C(=O)OCc2cn(-c3ccc(F)c(Cl)c3)nn2)cc1,48.3%,101%,65.3%,100%,71%,84.8%,98.7%,93.9%
CCN(CC)CCCNc1cc(OC)cc2nc3cc(Cl)ccc3nc12,29.8%,2.46% (active),-90.4% (active),-36.9% (active),-2.19% (active),-91.8% (active),27.5%,-51.4% (active)
Nc1c(C(=O)Nc2cccc3c2OCCO3)sc2nc3c(cc12)C(=O)CCC3,36.5%,62.7%,-60.4% (active),25.2%,18.6%,33.8%,46.6%,23.4%
O=C(CN1CCN(c2cc3c(cc2F)c(=O)c(C(=O)N/N=C/c2ccccc2)cn3C2CC2)CC1)N/N=C\c1ccccc1,92%,65.2%,78.6%,87.8%,53.2%,70.7%,91%,71.1%
CCOC(=O)C(=Cc1ccccc1F)C(=O)OCC,67.4%,87.4%,84.6%,107%,58.6%,75.1%,110%,84.7%
COc1ccc(-c2nc(Nc3cc(C)[nH]n3)c3ccccc3n2)cc1,28.6%,51.7%,26.6%,35.4%,22.1%,29.5%,74.2%,18.3%
COc1ccc(/C=C/C(=O)c2c(O)c(C)c(O)c3c2OC2=CC(O)=C(C(C)=O)C(=O)[C@]23C)cc1,-17.1% (active),-19.9% (active),-66.9% (active),6.73% (active),-2.88% (active),-8.41% (active),-30.2% (active),-4.07% (active)
CC(C)(C)n1cc(-c2ccnc(NCCCNS(=O)(=O)c3cccc4ccccc34)c2)c(-c2cccc(O)c2)n1,7.41% (active),39.8%,36.4%,16.3%,11.5%,29.4%,-49.4% (active),14.3%
